# Experimental data reported in the supplement of paper PMC6953052.
# Several values for one entry are separate records, joined by “and”; a condition that tells them apart may be missing. Identical values can stand only once. In all, about 1,700 compounds were measured (“fraction of GFP-LC3-positive cells (≥5 vesicles/cell)”: median about 0.43, highest 2% from about 0.81 on). For the sample, the highest values were picked, then their nearest neighbours and some compounds at random.
# Tested on: CbCln3 Δex7/8/Δex7/8 GFP-LC3 cerebellar neuronal cells
# Test: fraction of GFP-LC3-positive cells (≥5 vesicles/cell); higher = more autophagosome accumulation
# Procedure, shortened: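 Compound (~50 nL in DMSO) was pin-transferred in duplicate onto wild-type or mutant CbCln3 cerebellar cells stably expressing GFP-LC3, seeded at 2 × 10^3/well in 384-well plates, for 24 h at 33 °C. After fixation in 3.2% PFA, three fields per well were imaged at 10×. The value reported is the duplicate average of the fraction of cells meeting a vesicle-count threshold, with CellProfiler counting GFP-LC3 vesicles per cell and out-of-focus images excluded. Cells met the threshold at 5 or more vesicles.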
row,Compound,fraction of GFP-LC3-positive cells
1,CCc1cc(Cl)c(OC)c(C(=O)NC[C@@H]2CCCN2CC)c1O.Cl [S(-)Eticlopride hydrochloride],0.341
2,C[C@]1(Cn2ccnn2)[C@H](C(=O)O)N2C(=O)C[C@H]2S1(=O)=O [Tazobactam],0.531
3,CCCCCCCCCCCCCCC[C@@H](O)[C@@H](N)CO [Dihydrosphingosine],0.348
4,CCCCCCCCCCCCCCC[C@@H](O)[C@@H](N)CO,0.515
5,C[C@]12C=CC(=O)C=C1CC[C@@H]1[C@@H]2C(=O)C[C@@]2(C)[C@H]1CC[C@]2(O)C(=O)CO [Prednisone],0.49
6,CCCC[C@@H](C)/C=C(C)/C=C(\C)C(=O)NC1=C[C@@](O)(/C=C/C=C/C=C/C(=O)NC2=C(O)CCC2=O)[C@@H]2O[C@@H]2C1=O [manumycin A],0.917
7,CC(C)NC[C@H](O)COc1cccc2ccccc12.Cl [(S)-propranolol hydrochloride],0.275
8,COc1cc(C(=O)OCCCN2CCCN(CCCOC(=O)c3cc(OC)c(OC)c(OC)c3)CC2)cc(OC)c1OC.Cl.Cl [Dilazep dihydrochloride],0.699
9,COc1cc(/C=C/C(=O)N2CCC=CC2=O)cc(OC)c1OC [Piperlongumine],0.901
10,COC(=O)[C@H]1[C@H]2C[C@@H]3c4[nH]c5cc(OC)ccc5c4CCN3C[C@H]2C[C@@H](OC(=O)/C=C/c2cc(OC)c(OC)c(OC)c2)[C@@H]1OC [Rescinnamin],0.292
11,CN(C)CCC(c1ccccc1)c1ccccn1.O=C(O)/C=C\C(=O)O (centres undefined) [Pheniramine maleate],0.47
12,COc1cc(-c2ccc(=O)[nH]n2)ccc1OC(F)F [zardaverine],0.33
13,CCCCCCCC/C=C/CCCCCCCCCC(=O)O [5561-99-9 11(Z)-Eicosenoic acid],0.401
14,CCCCCCCC/C=C/CCCCCCCCCC(=O)O [11(E)-Eicosenoic acid],0.25
15,Cl.Cl.OCCN1CCN(CC/C=C2/c3ccccc3Sc3ccc(C(F)(F)F)cc32)CC1 [Flupentixol dihydrochloride cis-(Z)],0.291
16,CCCCC/C=C\C[C@@H](O)/C=C/C=C\CCC(=O)O [Tetranor-12(R)-HETE],0.513
17,CC(C)NCC(O)COc1cccc2ccccc12.Cl (stereo in doubt) [(R)-Propranolol hydrochloride],0.486
18,C[C@@H]1C/C=C/C=C/C=C/C=C/[C@H](O[C@@H]2O[C@H](C)[C@@H](O)[C@H](N)[C@@H]2O)C[C@@H]2O[C@](O)(C[C@@H](O)C[C@H]3OC3/C=C/C(=O)O1)C[C@H](O)[C@H]2C(=O)O (some centres undefined) [Natamycin],0.298
19,NS(=O)(=O)c1cc(C(=O)O)c(NCc2ccco2)cc1Cl [Furosemide],0.511
20,CCC(C)[C@H](NS(=O)(=O)c1cccc2ccccc12)C(=O)N[C@H](C=O)Cc1c[nH]c2ccccc12 (some centres undefined),0.69 and 0.692
21,CCN[C@H]1C[C@H](C)S(=O)(=O)c2sc(S(N)(=O)=O)cc21.Cl [Dorzolamide hydrochloride],0.432
22,C=C1c2c(Cl)ccc(O)c2C(=O)C2=C(O)[C@]3(O)C(=O)C(C(N)=O)=C(O)[C@@H](N(C)C)[C@@H]3[C@@H](O)C12.O=C(O)c1cc(S(=O)(=O)O)ccc1O (some centres undefined) [Meclocycline sulfosalicylate],0.345
23,CCc1cc(C(N)=S)ccn1 [Ethionamide],0.393

row,Compound,fraction of GFP-LC3-positive cells
1,O=C(CCNNC(=O)c1ccncc1)NCc1ccccc1 [Nialamide],0.406
2,Clc1cccc(Nc2nnc(-c3ccccc3)c3ccccc23)c1,0.522
3,CC[C@H](C)C(=O)O[C@H]1C[C@@H](C)C=C2C=C[C@H](C)[C@H](CC[C@@H]3C[C@@H](O)CC(=O)O3)[C@H]21 [Lovastatin],0.0901
4,C=CC(N)CCC(=O)O (centres undefined) [Vigabatrin],0.474
5,O=C(O)CCCC[C@@H]1SC[C@@H]2NC(=O)N[C@@H]21 [Biotin],0.393
6,CCN(CC)CCOCCOC(=O)C1(c2ccccc2)CCCC1.O=C(O)CC(O)(CC(=O)O)C(=O)O [Carbetapentane citrate],0.469
7,NS(=O)(=O)c1cc(C(=O)O)cc(N2CCCC2)c1Oc1ccccc1 [Piretanide],0.344
8,CC(C(=O)O)c1ccc(C(=O)c2ccccc2)s1 (centres undefined) [Tiaprofenic acid],0.467
9,CN(C(Cc1ccc(OS(=O)(=O)c2cccc3cnccc23)cc1)C(=O)N1CCN(c2ccccc2)CC1)S(=O)(=O)c1cccc2cnccc12 (centres undefined),0.324 and 0.255
10,CCCCCCCCCCCCCCCCCCOC[C@@H](O)COP(=O)([O-])OCC[N+](C)(C)C,0.362
11,Cc1cc2cc3c(C)cc(=O)oc3c(C)c2o1 [Trioxsalen],0.357
12,COc1cc(C)nc(-n2nc(C)cc2OC)n1 [Epirizole],0.324
13,C[N+]1(CCCCC[N+]2(C)CCCC2)CCCC1.O=C([O-])[C@H](O)[C@@H](O)C(=O)O.O=C([O-])[C@H](O)[C@@H](O)C(=O)O [Pentolinium bitartrate],0.493
14,COC(=O)C1=C(C)NC(C)=C(C(=O)OCCN(C)Cc2ccccc2)C1c1cccc([N+](=O)[O-])c1 (centres undefined) [Nicardipine],0.146
15,Nc1nc(S)c2ncn([C@@H]3O[C@H](CO)[C@@H](O)[C@H]3O)c2n1 [Thioguanosine],0.576
16,Nc1ncnc2c1ncn2C1O[C@H](CO)[C@@H](O)[C@@H]1O (some centres undefined) [Vidarabine],0.406
17,Nc1ncn(C2O[C@H](CO)[C@@H](O)[C@H]2O)c(=O)n1 (some centres undefined) [Azacytidine-5],0.861
18,Nc1ccc(S(=O)(=O)Nc2ncccn2)cc1 [Sulfadiazine],0.438
19,C=C1CC[C@H](O)C/C1=C/C=C1\CCC[C@]2(C)[C@@H]([C@H](C)CCCC(C)C)CC[C@@H]12 [Cholecalciferol],0.281
20,Oc1cc(O)c2c(c1)O[C@H](c1ccc(O)c(O)c1)[C@@H](O)C2 [Epicatechin-(-)],0.438
21,NS(=O)(=O)c1cc2c(cc1C(F)(F)F)NCNS2(=O)=O [Hydroflumethiazide],0.451
22,C[C@@H](O)CCC[C@H](O)/C=C/[C@@H]1[C@@H](C/C=C\CCCC(=O)O)[C@@H](O)C[C@H]1O [19(R)-Hydroxy-prostaglandin F2a],0.532
23,O=C(NCCNCC(O)COc1ccc(O)cc1)N1CCOCC1.O=C(NCCNCC(O)COc1ccc(O)cc1)N1CCOCC1.O=C(O)/C=C/C(=O)O (centres undefined) [Xamoterol hemifumarate],0.32

row,Compound,fraction of GFP-LC3-positive cells
1,COc1cc([C@@H]2c3cc4c(cc3[C@@H](OC3OC5COC(C)OC5C(O)C3O)[C@H]3COC(=O)[C@H]23)OCO4)cc(OC)c1O (some centres undefined) [etoposide],0.664
2,Cc1cccc(C)c1NC(=O)C(C)N.Cl (centres undefined) [Tocainide hydrochloride],0.504
3,Cl.c1ccc(CC2=NCCN2)cc1 [Tolazoline hydrochloride],0.508
4,C=CC(=O)c1ccc2ccccc2c1,0.499
5,NC[C@H]1CC[C@H](C(=O)O)CC1 [Tranexamic acid],0.53
6,CC(=O)OC(C)C[N+](C)(C)C.[Cl-] (centres undefined) [Methacholine chloride],0.309
7,CCCc1cc(=O)[nH]c(=S)[nH]1 [Propylthiouracil],0.375
8,O=C(O)/C=C/c1ccc(O)c(O)c1 [Caffeic acid],0.359
9,COC(=O)/C=C/c1cc(O)ccc1O,0.924
10,COc1ccc(C(=O)c2ccccc2)c(O)c1 [Oxybenzone],0.465
11,CCC[C@@H]1C[C@@H](C(=O)N[C@@H](C2O[C@H](SC)[C@H](O)[C@@H](O)[C@H]2O)[C@H](C)Cl)N(C)C1.Cl (some centres undefined) [Clindamycin hydrochloride],0.462
12,O=C1Nc2ccc([N+](=O)[O-])cc2C1=O [5-Nitroisatin],0.469
13,CCCCNc1cc(C(=O)O)cc(S(N)(=O)=O)c1Oc1ccccc1 [bumetanide],0.319
14,CCCCN(CCCC)CCC(O)c1cc2c(Cl)cc(Cl)cc2c2cc(C(F)(F)F)ccc12.Cl (centres undefined) [Halofantrine hydrochloride],0.319
15,CCCCC[C@H](O)/C=C/C=C\C=C\C=C\[C@@H](O)[C@@H](O)CCCC(=O)O [Lipoxin A4],0.498
16,"OCC(O)CN1CCN(c2ccccc2)CC1 (racemic) [Dropropizine (R,S)]",0.442
17,Cl.OC(CCN1CCCCC1)(c1ccccc1)C1C[C@@H]2C=C[C@H]1C2 (some centres undefined) [Biperiden hydrochloride],0.447
18,CC[N+](CC)(CC(=O)Nc1c(C)cccc1C)Cc1ccccc1.O=C([O-])c1ccccc1 [Denatonium benzoate],0.424
19,"Nc1ncnc2c1ncn2[C@@H]1O[C@@H]2COP(=O)(O)OC2C1O (single isomer, unassigned; (-)) [(-)-Adenosine 3',5'-cyclic monophosphate]",0.271
20,COCCOC(=O)C1=C(C)NC(C)=C(C(=O)OC(C)C)C1c1cccc([N+](=O)[O-])c1 (centres undefined) [Nimodipine],0.35
21,Cl.N=C(N)NC(=O)c1nc(Cl)c(N)nc1N.O.O [Amiloride hydrochloride dihydrate],0.398
22,CC(=O)O[C@H]1C(=O)[C@@]2(C)C([C@H](OC(=O)c3ccccc3)[C@]3(O)C[C@H](OC(=O)[C@H](O)[C@@H](NC(=O)c4ccccc4)c4ccccc4)C(C)=C1C3(C)C)[C@]1(OC(C)=O)CO[C@@H]1C[C@@H]2O (some centres undefined) [taxol =paclitaxel],0.89
23,CC(=O)O[C@H]1C(=O)[C@@]2(C)[C@H]([C@H](OC(=O)c3ccccc3)[C@]3(O)C[C@H](OC(=O)[C@H](O)[C@@H](NC(=O)c4ccccc4)c4ccccc4)C(C)=C1C3(C)C)[C@]1(OC(C)=O)CO[C@@H]1C[C@@H]2O [Paclitaxel],0.843
